# Screening data deposited in PubChem by National Center for Advancing Translational Sciences (NCATS).
# An excerpt weighted towards active compounds, which were near 2.2% of everything screened.
# FUS suppressor = qHTS for Suppressors of FUS Proteinopathy: Primary screen using FUS-linked yeast assay | Potency, µM (highest dose often 76.6 µM), most hits filed as activators | S. cerevisiae FUS-expressing, growth rescue, OD600, 24 h | 390,000 tested, 0.24% active; further: nearly all actives have a fitted effect of over 55% in size
#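 Yeast expressing FUS under galactose induction, OD 0.005 in 2% galactose medium; compounds in a dilution series, 24 h at 30C. Growth rescue by absorbance at 600 nm; CP55940 positive control, DMSO negative.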
# Mito fusion act = qHTS Assay for Small Molecule Inhibitors of Mitochondrial Division or Activators of Mitochondrial Fusion; S. cerevisiae fusion-defective mutant growth rescue, CellTiterGlo 48 h; Potency, µM (top dose mostly 46.1 µM), hits mostly activators; 320,000 tested, 0.23% active; AID 485298, 2010; further: nearly all actives have a fitted effect of over 45% in size
#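 Temperature-sensitive fusion-defective S. cerevisiae (e.g. fzo1-1, mgm1-5) were grown with compound in YPEG medium (3% ethanol, 3% glycerol) for 48 hours at 37C. Growth rescue was measured as viability by CellTiterGlo luminescence after 10 minutes at ambient.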
# Abeta rescue = qHTS for compounds that reverse cellular toxicity of Amyloid beta (A-beta) peptide in yeast: Primary Screen; yeast expressing A-beta42, growth rescue, OD600, 48 h; response scale: 0% DMSO, 100% iron-clioquinol control; Potency, µM (titrated, usually from 46.1 µM), most hits filed as activators; 410,000 tested, 0.063% active; AID 1347071, 2019; further: nearly all actives have a fitted effect of over 55% in size
#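 Growth rescue measured by 600 nm absorbance after 48 h yeast culture at 30 C with compound. Values normalized between DMSO and an equimolar ferric chloride plus clioquinol control.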
# aSyn yeast inh = qHTS of alpha-syn Inhibitors. Yeast expressing alpha-synuclein, growth rescue, BacTiter-Glo, 24 h. Potency, µM (highest dose often 46.1 µM), hits mostly activators. AID 652106, 2013. 370,000 tested, 0.14% active; further: nearly all actives have a fitted effect of over 65% in size
#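 Readout is rescue of growth in alpha-synuclein-expressing yeast, so inhibitors of toxicity appear as activators. Growth after 24 hr at 30 deg C in galactose medium is quantified by luminescence.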
# TDP43 rescue = qHTS of TDP-43 Inhibitors; AID 652104, 2013; Potency, µM (doses to about 46.1 µM), actives largely listed as activators; 410,000 tested, 1.8% active; TDP-43 expressing yeast growth rescue, BacTiter-Glo, 24 h; further: nearly all actives have a fitted effect of over 50% in size
#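 Cell-based yeast growth screen: TDP-43 expression induced in galactose, inoculum OD600=0.02 after raffinose pregrowth to mid-log. Read-out BacTiter-Glo luminescence at 24 hr, 30 deg C; inhibition of toxicity seen as signal increase.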
# Numbers stand for hits; 0 = inactive; ? = inconclusive; - = no result shown; ! = a repeat was not active; [ ] = another dose, or the depositor's remark. The call rests on the fitted dose curve; in most records, active means well fitted curve in the direction sought with a large enough effect; inconclusive means small, poorly fitted or top-dose-only effect, or another doubt; inactive means no such curve, though single readings can be large; an effect the other way counts as inactive or inconclusive.
SMILES,FUS suppressor,Mito fusion act,Abeta rescue,aSyn yeast inh,TDP43 rescue
Cc1ccc(O)c(N=NC2=C(O)CC(C)(C)CC2=O)c1,-,0,?,7.1µM,0
CCOC(=O)c1cc(-c2ccccc2)n(CCCC(=O)Nc2cc(C)ccc2OC)c1C,?,-,0,-,0
COC(=O)c1ccc2[nH]c(C3(O)CCCCC3)c(C)c2c1,0,-,0,0,17.8µM
CCOc1ccc2c(c1)-c1c(ssc1=S)C(C)(C)N2,0,0,0,0,22µM
CCC(C)Sc1ccc([C@@H]2[C@@H]3C(=O)N(CC)C(=O)[C@@H]3[C@]3(C(=O)OC)CCCCN23)cc1OC (stereo partly specified),?,-,0,0,35µM
CCOc1ccc(CCNC(=O)c2cnc3c(-c4ccccc4)c(C)nn3c2C)cc1OCC,0,-,0,-,0
CCc1ccccc1NC(=O)Cn1nnc(-c2nc(-c3ccc(C)cc3)no2)c1N,0,-,0,-,0
COc1ccc(/C=C2\NC(=S)N(CC3CCCO3)C2=O)c(OC)c1C (stereo unspecified),0,0,0,0,12.6µM
O=C(O)c1ccc(N/N=C/C(Br)=C/c2ccccc2)cc1,0,0,0,0,11.2µM
Fc1ccccc1Cn1cc(C(=S)N2CCOCC2)c2ccccc21,0,0,?,20µM,?
O=C(CCc1ccccc1)N(Cc1cccnc1)c1nc2c(F)cccc2s1,0,-,0,-,16µM
COc1cc(NC(=O)C2CCN(S(=O)(=O)c3ccc4c(c3)oc(=O)n4C)CC2)cc(OC)c1,0,-,0,-,0
O=C1C=C(c2ccccc2)OC(c2ccccc2)O1 (stereo unspecified),0,0,0,0,13µM
C[N+]1=C(N)N[C@@]2(C=C3CCCCC3n3c(=O)n(-c4ccccc4)c(=O)n32)C1 (stereo partly specified),0,-,-,-,-
Cc1cc(-c2ccc(C)c(S(=O)(=O)NCc3cccs3)c2)on1,0,-,0,-,0
O=C(Cn1c(=O)n(-c2ccc(Cl)cc2)c(=O)c2sc3ccccc3c21)NC1CCCCC1,0,-,0,-,0
Cc1ccc(-c2nc(N)sc2-c2ccccc2)cc1C,-,0,0,0,15.8µM
O=C(NC1CC2CCCC(C1)N2S(=O)(=O)c1ccccc1)c1ccco1 (stereo unspecified),0,0,0,0,0
CCCCOc1cccc(C2(C(=O)O)CCCC2)c1,0,0,0[9.22 µM],0,20µM
COc1ccc(C(=O)c2ccccc2)cc1Br,0,0,0,0,13µM
Cc1ccc2c(c1)N(C(=O)CCC(=O)NCCCN(C)Cc1ccccc1)CCO2,0,0,0,0,0
COc1ccc(-c2ccc(CN3C(C(C)C)C(=O)N(Cc4cn(CC5CCCCC5)nn4)CCS3(=O)=O)cc2)cc1OC (stereo unspecified),25µM,-,0,0,0
CCNC(=S)N/N=C(\C)c1ccc(Cl)s1,-,0,0,0,?
CCN1/C(=C(\O)c2ccccc2)C(=O)c2ccccc2S1(=O)=O,0,0,0,3.98µM,?
CCOC(=O)c1c(C)n(C)c2ccc(OCC(O)CN3CCCCCC3)cc12 (stereo unspecified),0,0,0,0,0
SMILES,FUS suppressor,Mito fusion act,Abeta rescue,aSyn yeast inh,TDP43 rescue
O=[N+]([O-])c1nn(-c2ccccc2)n(O)c1=NCCc1ccccc1,-,18µM,0,0,7.1µM
N#C/C(=C\c1ccccn1)c1nc2ccccc2s1,0,0,?,0,18µM
COc1ccc(C(=O)NCCSCc2cccc(Cl)c2)cc1OC,0,0,0,0,20µM
C(=Nc1cnc2ccccc2c1)c1ccncc1,-,-,-,0,-
CCSC(=O)N1CCN(/[N+]([O-])=N/Oc2ccc([N+](=O)[O-])cc2[N+](=O)[O-])CC1,-,-,-,0,-
O=C(C1CCN(S(=O)(=O)Cc2ccccc2)CC1)N1CCN(c2ccccc2)CC1,0,-,0,-,0
CCOC(=O)C1=C(CS(=O)(=O)c2ccc(C(C)(C)C)cc2)NC(=O)NC1c1cccc(OC)c1 (stereo unspecified),0,-,0,-,0
COc1ccc(/C=C/c2noc(-c3ccccc3O)n2)cc1,0,0,0,0,0
O=c1c(Cl)c(Nc2cccc(Cl)c2)cnn1-c1nc2ccccc2s1,0,?,0,0,0
COc1cc(Cl)ccc1OCc1cc(C(=O)NCc2cc(C(C)C)no2)no1,-,0,0,0,11µM
O=C(CSC1=NNC(c2ccccn2)S1)Nc1ccc(C(F)(F)F)cc1 (stereo unspecified),0,0,?,7.9µM,0
CCC(=O)Oc1ccc(C2Nc3ccccc3-c3nnc(SC)nc3O2)cc1 (stereo unspecified),0,-,0,-,0
O=C(COc1ccccc1)Nc1nc(-c2cccnc2)cs1,?,0,0,0,10µM
CC(=O)Oc1ccccc1-c1nc(/C=C/c2ccccc2)no1,0,0,0,0,18µM
Cc1ccc(Cc2nc3ccccc3nc2SCC(=O)N2CCCCC2C)cc1 (stereo unspecified),?,-,0,-,35µM
NC(=O)/C=C/C(=O)Nc1ccc(Cl)cc1,0,0,0,0,20µM
Cc1cccc(Sc2ccc([N+](=O)[O-])cn2)c1,0,0,0,0,11µM
CC(=O)c1cccc(NC(=S)N2CCC(Cc3ccccc3)CC2)c1,0,?,?,0,?
Cc1ccc(S(=O)(=O)C(CNC(=O)C(=O)NCCc2ccc(Cl)cc2)c2cccs2)cc1 (stereo unspecified),0,-,0,-,0
O=C(NCCCN1CCN(c2ccccc2)CC1)c1ccc2nc(CCc3ccccc3)oc2c1,0,-,0,-,0
CCCC1CCC2(CC1)CCC2OC(=S)Nc1ccccc1C(F)(F)F (stereo unspecified),0,-,-,-,-
Cc1ccc(-c2cc(C(=O)OC3CCOC3=O)c3ccccc3n2)c(C)c1 (stereo unspecified),0,0,0,0,17.8µM
Cc1cccc(OCC(=O)N2CCN(c3nnc(-c4ccccc4)c4ccccc34)CC2)c1,0,?,?,0,25.1µM
c1cncc(-c2nnc(SCc3cccc4ccccc34)o2)c1,0,0,0,0,15.8µM
O=C(CSCc1ccc(Cl)cc1)N1CCOCC1,0,0,0,0,0
SMILES,FUS suppressor,Mito fusion act,Abeta rescue,aSyn yeast inh,TDP43 rescue
Cc1cc(-c2ccc(C)c(S(=O)(=O)NCc3ccc(Cl)cc3)c2)on1,0,-,0,-,32µM
Cc1cc2oc(C(=O)NCc3ccc4c(c3)OCO4)c(C)c2cc1C,0,0,0,0,0
Fc1cccc(CSc2ccc3nnc(-c4cccnc4)n3n2)c1,0,0,?,0,16µM
Cc1cc2oc(=O)c(CC(=O)NCCc3ccccc3F)c(C)c2c2occ(C(C)(C)C)c12,?,-,0,-,0
COCC(=O)N(C[C@H]1[C@H](c2ccccc2)[C@@H](CO)N1C(=O)NC(C)C)C(C)C,0,-,-,-,-
Cc1cc(C)cc(NS(=O)(=O)c2cnc(Cl)c(Cl)c2)c1,0,0,0,0,35.5µM
COc1ccc(NC(=O)c2ccco2)cc1NC(=O)c1ccc(OC(C)C)cc1,?,-,0,-,14.1µM
